{"source": "PubChem BioAssay (EPA / NIEHS)", "note": "Records with an inconclusive call do not appear. The source made the active and inactive calls. How the source made its calls: active means hit-call score of the fitted dose curve at least 0.9, where 1 is the maximum; inconclusive means response in the unintended direction; inactive means score below 0.9.", "data": [{"molecular_target": "human Phosphodiesterase 5 (PDE5), PDE5A (gene 8654) (UniProt O76074)", "experiment": "NVS_ENZ_hPDE5: NovaScreen (NVS) Enzymatic Assay for human Phosphodiesterase 5 (PDE5) (AID 2283194)", "protocol": "NVS_ENZ_hPDE5 is a biochemical, single-readout assay that uses extracted gene-proteins in a cell-free assay. Measurements were taken 1 hour after chemical dosing in a 384-well plate.NVS_ENZ_hPDE5 is one of one assay component(s) measured or calculated from the NVS_ENZ_hPDE5 assay. It is designed to make measurements of enzyme activity, a form of enzyme reporter, as detected with fluorescence intensity signals by Fluorescence and electrophoretic mobility shift technology.Data from the assay component NVS_ENZ_hPDE5 was analyzed into 1 assay endpoint. This assay endpoint, NVS_ENZ_hPDE5, was analyzed in the positive analysis fitting direction relative to DMSO as the negative control and baseline of activity. Using a type of enzyme reporter, loss-of-signal activity can be used to understand changes in the enzymatic activity as they relate to the gene PDE5A. Furthermore, this assay endpoint can be referred to as a primary readout, because this assay has produced multiple assay endpoints where this one serves a enzymatic activity function. To generalize the intended target to other relatable targets, this assay endpoint is annotated to the esterase intended target family, where the subfamily is phosphodiesterase.\nBinding assays used specific radioligands (tritiated, iodinated) with non-radioactive competitive displacement ligands in agonist or antagonist protocols (as indicated) and various reference compounds and inhibitors to titrate specific binding to receptors and transporters. Most enzyme assays (CYPs, kinases, phosphatases, proteases, HDACs) used recombinant protein and specific substrates (fluorescence mostly, some colorimetric and radioactive) and inhibitors, followed by a biochemical separation of substrate and product. All assays for the biochemical HTS were initially run in duplicate at a single concentration (10 uM for CYP450 assays and 25 uM for all others). […] Each assay was run with positive and negative controls, and concurrent controls on every plate. The follow-up (secondary) screen tested active chemical-pairs in concentration series, as well as a few additional assays not tested in the primary screen, some selected negative inactives, and several cases re-run in the concentration series for confirmatory purposes.", "values": [{"smiles": "CCCCCCc1ccc(O)cc1O", "outcome": "inactive"}, {"smiles": "Cn1c(=O)c2c(ncn2C)n(C)c1=O", "outcome": "inactive"}, {"smiles": "Nc1nc2ncc(CNc3ccc(C(=O)N[C@@H](CCC(=O)O)C(=O)O)cc3)nc2c(=O)[nH]1", "outcome": "inactive"}, {"smiles": "COc1ccc(-n2nc(C(F)F)cc2-c2ccc(S(C)=O)cc2)cc1", "note": "(stereo unspecified)", "AC50": "12.9 µM (active)"}, {"smiles": "CC/C(=C\\C(=N/O)C(N)=O)C(C)[N+](=O)[O-]", "note": "(stereo unspecified)", "AC50": "40.1 µM (active)"}, {"smiles": "CC(=O)c1ccc2c(c1)[C@H](NC(=O)c1ccc(F)cc1)[C@@H](O)C(C)(C)O2", "outcome": "inactive"}, {"smiles": "Cn1c(=O)cc(Oc2ccc(F)cc2F)c2cnc(NCC(C)(C)O)nc21", "AC50": "12.4 µM (active)"}, {"smiles": "CC[C@H](C)C(=O)O[C@H]1C[C@@H](C)C=C2C=C[C@H](C)[C@H](CC[C@@H]3C[C@@H](O)CC(=O)O3)[C@H]21", "outcome": "inactive"}, {"smiles": "O=C(O)c1cc(N=Nc2ccc(S(=O)(=O)Nc3ccccn3)cc2)ccc1O", "outcome": "inactive"}, {"smiles": "C=CCCCCCCCCC(=O)O", "outcome": "inactive"}, {"smiles": "COc1ccc2sc(C(=O)Nc3nnn[nH]3)c(OC(C)C)c2c1", "AC50": "0.476 µM (active)"}, {"smiles": "O=C(O)c1cccc(N(Cc2cccnc2)c2ccc(OC(F)F)c(OC(F)F)c2)c1", "AC50": "3.28 µM (active)"}, {"smiles": "Cc1ccc(N)cc1O", "outcome": "inactive"}, {"smiles": "CN(C)c1ccc(N=NS(=O)(=O)O)cc1", "outcome": "inactive"}, {"smiles": "O=C(O)c1cccc(Oc2ccccc2)c1", "outcome": "inactive"}, {"smiles": "CC(C)=CCCC(C)CCO", "note": "(stereo unspecified)", "outcome": "inactive"}]}]}
